This note sets out measurements from PubChem BioAssay AID2502 (National Center for Advancing Translational Sciences (NCATS), 2010).

Several values for one entry are separate records, joined by “and”; a condition that tells them apart may be missing. Equal entries are not always repeated. Records with an inconclusive call do not appear. Activity calls are given as the source filed them. Calls come from the whole dose curve; as a rule, active = well fitted curve in the direction sought with a large enough effect; inconclusive = small, poorly fitted or top-dose-only effect, or another doubt; inactive = no such curve, though single readings can be large or run the other way.

A short description of this assay: Confirmatory Assay for Inhibitors of Human Galactokinase (GALK): Phenol-HRP redox assay counterscreen for probe SAR. The following applies: Phenol red-HRP H2O2 redox cycling, absorbance 600 nm. The text has this:
NIH Molecular Libraries Probe Production Centers Network [MLPCN] NIH Chemical Genomics Center [NCGC] MLPCN Grant: R03 MH085689-01 Assay Submitter (PI): Kent Lai (University of Utah School of Medicine, 50 N Mario Capecchi Drive, Salt Lake City, UT 84132) NCGC Assay Overview: One mM dithiothreitol (DTT) was used as a reducing agent to maintain the galactokinase (GALK) enzyme in its active form in the GALK qHTS screen (AID: 1868). However, it has been shown that in the presence of DTT a number of compounds also undergo redox recyling, generating a significant amount of H2O2 that can oxidize crucial cysteine residues in the enzyme, leading to and a false-positive result. To evaluate and flag redox recycling compounds for compounds re-acquired from the qHTS screen, an endpoint colorimetric assay developed by Johnston et al. was adopted and optimized for a 1536-well plate format. In brief, the assay detects the presence of H2O2 by following the change in absorbance at 600 nm due to oxidation of phenol red (Sigma, cat# 114537) catalyzed by horseradish peroxidase (HRP; Invitrogen). A stop reagent, 1N NaOH was added prior to reading the absorbance. DMSO and different concentrations of hydrogen peroxide (Sigma, cat# 216763) in the GALK buffer were used as negative and positive controls respectively.
NCGC Assay Protocol Summary: Two uL/well of GALK buffer (20mM HEPES pH8.0, 5 mM MgCl2, 60 mM NaCl, 1 mM DTT, 0.01% BSA final concentration) was dispensed into a 1536-well assay plates (Greiner, black clear bottom plates) with Aurora Discovery BioRAPTR Flying Reagent Dispenser (FRD; Beckton-Dickenson). Compound and control solutions (23 nL each) were transferred to the assay plate in their respective wells using Kalypsys pin tool equipped with a 1536-pin tool head and incubated at room temperature for 30 min. Presence of H2O2 produced by redox cycling compounds was detected by adding 2 uL/well phenol red - HRP detection reagent ([…] phenol red in 1x Hanks Balanced Salt Solution, 25 U/mL HRP final concentrations). After 15 min of room temperature incubation, the reaction was stopped by adding 2 uL/well 1N NaOH and incubated for an additional 1 hr at room temperature. The absorbance at 600 nm was measured using the ViewLux plate reader (Perkin Elmer, Waltham, MA) with 6000 light energy, 2 sec exposure, and 2x binning instrument settings.
(In general: A counterscreen serves to expose hits that act by an unwanted route or on another target.)
Regarding `O=C1CCCC2=C1[C@@]1(CCC(c3ccccc3)C1)N=C(Nc1nc3ccccc3o1)N2` (stereo partly specified), the max response was -22.7% (inactive).

In the case of `CC1CCC2(C1)N=C(Nc1nc3ccccc3o1)NC1=C2C(=O)CCC1` (stereo unspecified), the max response was 2.86% (inactive).

On to `O=C1CCCC2=C1C(c1ccc(Cl)cc1)N=C(Nc1nc3ccccc3o1)N2` (stereo unspecified), for which the max response is 2.22% (inactive).

As to `CCC1CCC2(C1)N=C(Nc1nc3ccccc3o1)NC1=C2C(=O)CCC1` (stereo unspecified), the max response is 9.72% (inactive) [middle of 5 runs].

As to `CC1(C)CC(=O)C2=C(C1)NC(Nc1nc3ccccc3o1)=NC2c1ccccc1` (stereo unspecified), the max response is 4.41% (inactive).

As for `CC1(C)N=C(Nc2nc3ccccc3o2)NC2=C1C(=O)CCC2`, the max response was -7.6% (inactive).

Turning to `Cn1c(NC2=NC3(CCCC3)C3=C(CCCC3=O)N2)nc2ccccc21`, the max response is -10.7% (inactive).

For `CC1(C)CC(=O)C2=C(C1)NC(Nc1nc3ccccc3o1)=NC2c1cccc(Cl)c1` (stereo unspecified), the max response was -8.98% (inactive).

`CC1(C)CC(=O)C2=C(C1)NC(Nc1nc3ccccc3o1)=NC21CCCC1`: the max response was -0.364% (inactive).

Turning to `O=C1CCC2=C1C1(CCCC1)N=C(Nc1nc3ccccc3o1)N2`, the max response was -0.733% (inactive).

On to `COc1ccccc1C1N=C(Nc2nc3ccccc3o2)NC2=C1C(=O)CC(C)(C)C2` (stereo unspecified), for which the max response is -7.36% (inactive).

`O=C1CCCC2=C1C1(CCSCC1)N=C(Nc1nc3ccccc3o1)N2`: the max response was 3.32% (inactive).

As to `O=C1CC(c2ccccc2)CC2=C1C1(CCCC1)N=C(Nc1nc3ccccc3o1)N2` (stereo unspecified), the max response was -23.7% (inactive).

Take `Cc1nc(Nc2nc3ccccc3o2)nc2c1C(=O)CC(C)(C)C2`: the max response is -9.62% (inactive).

`O=C1CCCC2=C1C1(CCOCC1)N=C(Nc1nc3ccccc3o1)N2`: the max response is -7.41% (inactive).

For the compound `O=C1CCCC2=C1C1(CCCC1)N=C(Nc1nc3cc(Cl)ccc3o1)N2`, the max response is -6.87% (inactive).

As to `O=C1CCCC2=C1C1(CCCC1)N=C(Nc1nc3ccccc3o1)N2`, the max response was -5.8% (inactive) and 7.13% (inactive).

`O=C1CCCC2=C1C1(CCCCC1)N=C(Nc1nc3ccccc3o1)N2`: the max response is -4.16% (inactive).

On to `O=C1CCCC2=C1C1(CCSC1)N=C(Nc1nc3ccccc3o1)N2` (stereo unspecified), for which the max response was 9.11% (inactive).

Consider `COc1cccc(C2N=C(Nc3nc4ccccc4o3)NC3=C2C(=O)CC(C)(C)C3)c1` (stereo unspecified), for which the max response is -7.9% (inactive).

Turning to `O=C1CC(c2ccccc2)CC2=C1C1(CCCCC1)N=C(Nc1nc3ccccc3o1)N2` (stereo unspecified), the max response is -19.3% (inactive).

`O=C1CCCC2=C1C1(CCCC1)N=C(Nc1nc3cc(Br)ccc3o1)N2`: the max response was -13.4% (inactive).

In the case of `CC1(C)CC(=O)C2=C(C1)NC(Nc1nc3ccccc3o1)=NC2c1cccnc1` (stereo unspecified), the max response is -12.6% (inactive).

As for `COc1ccc(C2N=C(Nc3nc4ccccc4o3)NC3=C2C(=O)CC(C)(C)C3)cc1` (stereo unspecified), the max response is -4.13% (inactive).

`Cc1ccc2nc(NC3=NC4(CCCC4)C4=C(CCCC4=O)N3)oc2c1`: the max response was -9.86% (inactive).

In the case of `CC1(C)CC(=O)C2=C(C1)NC(Nc1nc3ccccc3o1)=NC2c1ccccc1Cl` (stereo unspecified), the max response was -4.5% (inactive).

Regarding `O=C1CCCC2=C1C1(CCCOC1)N=C(Nc1nc3ccccc3o1)N2` (stereo unspecified), the max response is 1.73% (inactive).

Regarding `Cc1ccc2oc(NC3=NC4(CCCC4)C4=C(CCCC4=O)N3)nc2c1`, the max response was -13.5% (inactive).

`O=C1CCCC2=C1C(c1ccccc1Cl)N=C(Nc1nc3ccccc3o1)N2` (stereo unspecified): the max response is 1.07% (inactive).

In the case of `O=C1CCC2=C1C(c1ccccc1Cl)N=C(Nc1nc3ccccc3o1)N2` (stereo unspecified), the max response is 4.53% (inactive).

With `Cc1ccc(C2N=C(Nc3nc4ccccc4o3)NC3=C2C(=O)CC(C)(C)C3)cc1` (stereo unspecified), the max response is 0.33% (inactive).

Take `O=C1CCCC2=C1C1(CCCC1)N=C(Nc1nc3ccccc3n1Cc1ccccc1)N2`: the max response was -7.8% (inactive).

With `O=C1CCCC2=C1C1(CCC1)N=C(Nc1nc3ccccc3o1)N2`, the max response was -2.94% (inactive).

Take `O=C1CCCC2=C1C1(CCCC1)N=C(Nc1nc3cc4ccccc4cc3o1)N2`: the max response is -24.7% (inactive).

Take `O=C1CCCC2=C1C1(CCS(=O)(=O)C1)N=C(Nc1nc3ccccc3o1)N2` (stereo unspecified): the max response is 7.09% (inactive).

Consider `O=C1CCCC2=C1C1(CCCC1)N=C(Nc1nc3cc(-c4ccccc4)ccc3o1)N2`, for which the max response was -17.5% (inactive).
